# Bioassay records deposited in PubChem by National Center for Advancing Translational Sciences (NCATS).
# An excerpt weighted towards active compounds, which were near 21% of everything screened.
# DRD3 agonist: qHTS of D3 Dopamine Receptor Agonist: qHTS; D3R DiscoveRx beta-arrestin cells, luminescence, 90 min; max activation, %; 410,000 tested, 0.58% active; AID 652048, 2013; in the data active = max activation above about 30%; also: 0% is about no effect
# Target sequence (P35462 whole entry, looked up): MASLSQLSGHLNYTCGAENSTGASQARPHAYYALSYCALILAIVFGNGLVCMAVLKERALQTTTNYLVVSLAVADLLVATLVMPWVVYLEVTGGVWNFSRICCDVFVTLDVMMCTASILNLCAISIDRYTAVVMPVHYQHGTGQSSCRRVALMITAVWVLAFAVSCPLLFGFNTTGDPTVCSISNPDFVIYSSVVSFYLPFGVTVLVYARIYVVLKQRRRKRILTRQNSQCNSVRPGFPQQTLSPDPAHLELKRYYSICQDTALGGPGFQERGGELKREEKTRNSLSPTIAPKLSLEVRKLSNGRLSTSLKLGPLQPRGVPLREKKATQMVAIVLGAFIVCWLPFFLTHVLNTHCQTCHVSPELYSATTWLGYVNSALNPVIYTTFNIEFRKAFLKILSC
#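 Cells at 1500/well, incubated overnight, then treated with pinned compounds (dopamine as control) for 90 min at 37 degrees C. DiscoveRx reagent added for 30 - 60 minutes at room temperature; luminescence read.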
# DT40 TDP1 no CPT: qHTS for Inhibitors of human tyrosyl-DNA phosphodiesterase 1 (TDP1): qHTS in cells in absence of CPT. DT40 Tdp1-/- hTDP1 cells, no CPT, ATP luminescence, 48 h. Potency, µM (titrated, usually from 46.2 µM), for inactives: at the top dose activity change, negative = growth inhibition, actives largely listed as inhibitors. 420,000 tested, 15% active. AID 686978, 2013; also: potency is read from the fitted curve at half-maximal effect; % is scaled to controls: 0 for no effect and ±100 for the full control effect; nearly all actives have a fitted effect of over 55% in size
#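 Luminescent ATP content (CellTiter-Glo) served as the growth readout. Knockout chicken DT40 cells expressing human TDP1 were exposed to compounds without camptothecin for a minimum 48 hr at 37 °C.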
# ClpP mod: qHTS Assay for Activators of ClpP | ATP-dependent Clp protease proteolytic subunit (Bacillus subtilis (strain 168)), P80244 | purified B. subtilis ClpP, FRET peptide cleavage, 20 min | Potency, µM (top dose mostly 57.5 µM), inactives show top-dose activity change, negative = active | 340,000 tested, 1.9% active; active = well fitted falling curve with a large enough effect; inconclusive = small, poorly fitted or top-dose-only effect; inactive = no such curve, though single readings can be large or run the other way; also: potency is read from the fitted curve at half-maximal effect; the source files actives as falling curves though it sought activators and does not explain the sign; nearly all actives have a fitted effect of over 65% in size
# Target sequence (P80244 whole entry, looked up): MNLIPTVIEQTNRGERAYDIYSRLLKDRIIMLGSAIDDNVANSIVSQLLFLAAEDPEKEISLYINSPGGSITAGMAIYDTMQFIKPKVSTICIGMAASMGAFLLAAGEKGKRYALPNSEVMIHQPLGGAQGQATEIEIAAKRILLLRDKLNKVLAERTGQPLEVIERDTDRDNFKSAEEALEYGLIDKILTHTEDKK
#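 FRET quenching reversal measured ClpP activation: 10 microg/mL B. subtilis ClpP at pH 8 with the FRET-FV decapeptide, read at 430 nm after 320 nm excitation. The 20-min minus 0-min signal was scaled between DMSO/no-enzyme wells and ADEP (5.8 microM final).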
# IL1B secr inh: qHTS for Inhibitors of Inflammasome Signaling: IL-1-beta AlphaLISA Primary Screen; THP-1 LPS/ATP IL-1B secretion, AlphaLISA, 16 h; active compounds read low; 360,000 tested, 4.7% active; activity change, % at 57.5 µM; in the data active = activity change below about -50%; inconclusive = mostly about -30% to -49%; also: % is scaled to controls: 0 for no effect and ±100 for the full control effect
#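 THP-1 cells pretreated 1 hr with compounds (up to 57.5 uM final), then stimulated with LPS (250 ng/mL final) plus ATP (1.25 mM final); secreted IL-1B measured by AlphaLISA after 16 hr, decreased signal indicating inhibition.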
# D3 antag: qHTS of D3 Dopamine Receptor Antagonist: qHTS; AID 652054, 2013; D3R cells, DiscoveRx beta-arrestin luminescence, antagonist mode; active compounds read low; max response, negative = inhibition, %; D(3) dopamine receptor (Homo sapiens), P35462; 360,000 tested, 2.5% active; in the data active = max response below about -50%; inconclusive = no clear call, values can overlap the other calls; also: % is scaled to controls: 0 for no effect and ±100 for the full control effect
#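 Cells plated overnight at 1500 cells/well, then exposed to library compounds with dopamine controls for 90 minutes at 37 degrees C. DiscoveRx reagent added for 30–60 minutes at room temperature; luminescence read, quantitative HTS format.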
# TDP1 cell CPT: qHTS for Inhibitors of human tyrosyl-DNA phosphodiesterase 1 (TDP1): qHTS in cells in presence of CPT; AID 686979, 2013; 420,000 tested, 12% active; chicken DT40 Tdp1-/-;hTDP1 cells + 20 nM CPT, ATP luminescence, 48 h; Potency, µM (top dose mostly 46.2 µM), inactives show at the top dose activity change, negative = growth inhibition, usual class: inhibitors; also: potency is read from the fitted curve at half-maximal effect; % is scaled to controls: 0 for no effect and ±100 for the full control effect; nearly all actives have a fitted effect of over 55% in size
#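 Cell growth measured by CellTiter-Glo luminescence after a minimum 48 h, 37 C compound exposure with 20 nM CPT in Tdp1-knockout DT40 cells stably expressing hTDP1, seeded 400/well; qHTS titration format.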
# * = called active by the depositor; ? = inconclusive; / = no result shown. Unless noted, calls follow the shape of the dose curve; as a rule, active = well fitted inhibition curve with a large enough effect; inconclusive = small, poorly fitted or top-dose-only effect; inactive = flat fitted curve, though single readings scatter.
SMILES,DRD3 agonist,DT40 TDP1 no CPT,ClpP mod,IL1B secr inh,D3 antag,TDP1 cell CPT
CCOCCN1CCN(c2c(CC)c(C)nc3cc(-c4cc(OC)cc(OC)c4)nn23)CC1,0.7,14.6µM*,-28.8%,?,16.2,20.6µM*
O=C(NCc1ccc(F)cc1F)c1cc(COc2c(F)cccc2F)on1,3.3,-25.1%,17.8µM*,4.3,10.7,-5.1%
Cc1ccc(S(=O)(=O)Nc2ccc(Cl)cc2O)cc1,6.0,?,-5.5%,-21.0,11.4,?
Cc1cc(C)cc(N2CC(c3nc4ccccc4n3C)CC2=O)c1 (stereo not drawn),-5.8,-25.6%,-0.9%,-12.9,-53.7*,?
CC(C(=O)OCC(=O)Nc1ccccc1OC(F)F)N1C(=O)C2CC=CCC2C1=O (stereo not drawn),-1.1,-27.9%,0.9%,14.0,-17.0,-1.6%
CC(=O)Nc1ccc(NC(=O)C2CCN(C(=O)c3cccs3)CC2)cc1,3.1,-11.3%,0.8%,?,-1.4,23.1µM*
COc1ccc(CNC(=O)CS(=O)(=O)c2cccc3nsnc23)cc1,-11.7,-20.6%,-2.5%,/,/,-2.8%
COCCN1Cc2cccc(C(=O)Nc3ccc(-c4nc5ccccc5[nH]4)cc3)c2C1=O,8.9,-26.2%,?,-16.6,6.7,-23.1%
CC(C)C[C@H]1CN([C@@H](Cc2ccccc2)CN2CCC[C@@H]2CN2C(=O)C(=O)NC[C@@H]2Cc2ccc(O)cc2)C(=O)C(=O)N1CC1CCCCCC1,2.5,?,0.1%,-17.0,9.8,?
O=C(N/N=C/c1cccs1)c1cc(-c2ccncc2)nc2ccccc12,-18.9,0.581µM*,-0.7%,19.3,-23.6,0.581µM*
COc1ccc(N2CCN(C(=O)c3cnc(SC)nc3C)CC2)cc1,3.6,-13.0%,1.1%,/,/,-0.3%
CC(C)CC1C(=O)N(Cc2cn(CC3CCCCC3)nn2)CCS(=O)(=O)N1Cc1ccc(-c2ccncc2)cc1 (stereo not drawn),-1.4,14.6µM*,-0.2%,-15.8,-14.4,?
COc1ccccc1NC(=O)CN1CCN(CC(=O)Nc2ccc(C)c(F)c2)CC1,-3.5,16.4µM*,/,-8.1,18.0,16.4µM*
COc1ccc([C@@H]2C[C@H]3[C@@H](CN2S(=O)(=O)c2ccccc2)C(=O)C[C@@H](c2ccccc2F)N3S(=O)(=O)c2ccc(C)cc2)cc1,-2.4,?,0.1%,16.3,-17.1,-27.3%
Cc1ccc(S(=O)(=O)N(C)c2ccc(OCC(=O)OCc3cccc(Br)c3)cc2)cc1,-5.8,6.6%,-0.6%,11.6,-20.5,?
CN1C[C@@H]2C(c3ccc(C(F)(F)F)cc3)C3(c4ccc(C#N)cc4)CC2(C3)[C@H]1c1ccccc1 (stereo partly drawn),1.7,23.1µM*,-4.9%,2.6,-2.6,10.3µM*
CC1(C)Cc2c(C#N)c(NCCO)nc(-c3ccco3)c2CO1,13.7,?,/,/,13.6,-21.8%
COCCNC(=O)C1(C)CCN(C(=O)c2nc(C)oc2C)C1 (stereo not drawn),0.0,18.9%,2.7%,66.0,0.3,1.9%
COC(=O)c1c(NC(=O)Cc2coc3cc(C)ccc23)sc2c1CCC2,-0.7,3.26µM*,?,/,/,-29.6%
CC1Cc2ccccc2N1C1=CC(=O)CCC1 (stereo not drawn),-0.9,5.8µM*,/,84.7,-11.0,7.31µM*
CN(Cc1ccccc1)c1nc(-c2ccc([N+](=O)[O-])cc2)nc2ccccc12,2.7,?,0.7%,-24.8,-54.0*,18.4µM*
CCOC(=O)c1cccc(NC(=O)c2c(NCc3ccccc3)[nH]c(=O)[nH]c2=O)c1,7.1,?,-2.1%,98.9,-14.4,?
CCCNC(=O)c1cc(C2CCCCN2C(=O)c2cc(F)ccc2C)on1 (stereo not drawn),1.8,-21.7%,-3.3%,38.3,48.6,-27.7%
CNC(=O)C12CCC(C)(c3nc4cc(C)c(C)cc4nc31)C2(C)C (stereo not drawn),-4.8,?,-6.4%,15.3,9.6,-10.5%
CC1CCC(NC(=O)CSc2nncn2C)CC1 (stereo not drawn),-2.1,2.6%,-4.7%,15.1,-14.4,6.9%
SMILES,DRD3 agonist,DT40 TDP1 no CPT,ClpP mod,IL1B secr inh,D3 antag,TDP1 cell CPT
COc1ccc(N2C(=O)N[C@@H](Cc3ccccc3)C2=O)cc1OC,-5.0,-2.7%,1.0%,-16.0,-26.4,-7.7%
Cc1ccc(C(=O)Nc2ccc(N3CCN(C(=O)c4ccco4)CC3)cc2)cc1,-2.1,-28.7%,/,-18.2,-12.6,-0.8%
C=CCn1c(C)c(/C=C/c2cc[n+](C)cc2)c2ccccc21,2.7,1.46µM*,/,-90.2*,-8.2,3.66µM*
O=C(Nc1nccs1)c1ccc(CSc2nnnn2-c2ccccc2)cc1,0.9,-59.5%,-21.6%,?,-12.6,12.6µM*
O=C1C2C3c4ccccc4C(c4ccccc43)C2C(=O)N1/N=C/c1cccc(O)c1 (stereo not drawn),5.4,?,-7.7%,-4.9,29.3,20.6µM*
COc1cc(NC(=O)C2=C(C)OCCS2)c(Cl)cc1C(=O)NCCN(C)C,-11.2,-21.7%,/,-82.9*,-52.4*,-4.1%
CC1(C)CC23C(=O)CCC(O)C2(C)CCC13 (stereo not drawn),/,-6.0%,/,/,/,-5.8%
COc1cccc(NC(=S)NN2CCN(C)CC2)c1,-9.9,-0.3%,-3.5%,21.4,18.3,29.1µM*
COc1ccc(NC(=O)C(=O)NCCCn2ccnc2)cc1,-2.6,-4.9%,0.1%,-19.1,-9.0,5.8%
O=C(CN(c1cccc(Br)c1)S(=O)(=O)c1ccccc1)N1CCc2ccccc2C1,-21.0,14.6µM*,-0.4%,/,/,14.6µM*
O=CN1CCN(C(=O)Cc2ccc([N+](=O)[O-])cc2)CC1,4.6,-23.1%,25.1µM*,23.2,5.5,-2.3%
CC(=NNc1nc2ccccc2o1)c1cc2ccccc2cn1,18.1,0.13µM*,-3.2%,-102.3*,27.7,0.13µM*
Cc1ccccc1CNC(=O)C(=O)NCCC1CCCCN1S(=O)(=O)c1cccs1 (stereo not drawn),-17.0,?,-23.2%,-23.5,-20.7,18.4µM*
CCOC(=O)N1CCN(C(=O)c2ccc(CS(=O)Cc3ccc(C)cc3)o2)CC1 (stereo not drawn),-3.1,?,-1.4%,15.4,0.6,-23.0%
CCN1C(=O)/C(=C2\C=Cc3ccccc3N2CC)SC1=S,-14.5,18.4µM*,1.3%,-4.3,-91.0*,14.6µM*
Cc1cccc(C(=O)NC(=S)NNC(=O)c2cccs2)c1,-4.7,?,-1.7%,0.0,?,-76.4%
COc1ccc(Br)cc1CN1CCN(C(=O)c2ccco2)CC1,-43.3,?,-2.1%,14.5,-61.4*,-6.0%
